High-throughput results as filed in PubChem.
In the library only some 2.8% were active in any assay of this set; here they are far more common.
Wnt act: activates Wnt/beta-catenin signaling in a reporter cell assay. activator, plate reader. activation, % at 9.35 µM. hit rate 1.2% among 300,000. AID 743398; in the data active = activation above about 30%, passing the limit was not always enough;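 also: 0% = neutral control wells and 100% = positive control wells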
GAA850 FXN act: activators of GAA850 frataxin (FXN) promoter | AID 540364 | hit rate 0.56% among 360,000 | activation, % at 6 µM | HEK293 lucGAA850 FXN promoter luciferase reporter, 24 h; percent of 10 µM SAHA response;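 active = activation above the average of all compounds screened plus 3 SD, cutoff fixed separately per campaign, cut at about 7.5% in these data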;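 also: 0% = DMSO wells and 100% = 10 µM SAHA wells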
esBAF inh: blocks esBAF chromatin remodeling in mouse ES cells | Bmi1-luciferase knock-in reporter, 24 h; 100% = twice the neutral-well signal | reporter increase, % at 12.5 µM | hit rate 2% among 350,000; in the data active = activation above about 40%;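 also: 0% = median of the plate's neutral control wells and 100% = double that signal; a rise in the Bmi1 reporter signal indicates esBAF inhibition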
MITF act: activators of MITF-driven TRPM1 promoter activity in SK-MEL-5 cells; SK-MEL-5 TRPM1-promoter luciferase, 24 h; % of positive control, neutral wells = 0; activation, % at 12.5 µM; hit rate 0.75% among 300,000; AID 588334;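 active = mean activation of at least 80% with every replicate also reaching 80%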;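 also: 0% = neutral control wells and 100% = parthenolide positive control wells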
Numbers without * were called inactive; ? = inconclusive; . = no result given.

SMILES | Wnt act | GAA850 FXN act | esBAF inh | MITF act
C[C@@H]1CN([C@H](C)CO)C(=O)c2cccc(NS(=O)(=O)c3cccs3)c2O[C@@H]1CN(C)C(=O)NC1CCCCC1 | . | . | 3.6 | .
Cc1cccc2c1-c1sc(C(=O)Nc3cccnc3)cc1CO2 | -1.2 | 1.9 | 49.8* | 63.6
O=C(N=C1N=C2C=CC=CN2Cc2ccccc21)c1ccc(S(=O)(=O)N2CCCC2)cc1 | 44.0* | 4.7 | 49.7* | 102.6*
O=C(/C=C/c1ccc(O)cc1)c1ccc(O)cc1O | 24.6 | 0.8 | 70.0* | 28.1
O=C(O)c1cc(N/N=C/c2cccc3ccccc23)ccc1Cl | 27.4 | 1.7 | 80.3* | 100.5*
Cc1noc(C)c1S(=O)(=O)Nc1ccc2c(c1)C(=O)N([C@H](C)CO)C[C@@H](C)[C@H](CN(C)Cc1ccc3c(c1)OCO3)OCCCC[C@H](C)O2 | . | . | -9.6 | .
c1ccc2nc(SCc3cn4ccccc4n3)cnc2c1 | 38.3* | 5.3 | . | 57.1
Cc1ccc(O)c(NC(=O)c2cc(-c3ccccc3)on2)c1 | -4.9 | 6.1 | 75.9* | 59.9
C[C@H](CO)N1C[C@H](C)[C@@H](CN(C)S(=O)(=O)c2cccs2)Oc2ccc(NC(=O)CCCN(C)C)cc2CC1=O | . | . | -3.3 | .
COC(=O)C[C@H]1CC[C@H]2[C@H](COc3ccc(NS(=O)(=O)c4ccc(F)cc4)cc3C(=O)N2C)O1 | . | . | 5.4 | .
Cc1ccc(SCn2nnc3ccccc3c2=O)c(C)c1 | 27.3 | 6.5 | . | 109.9*
Cc1ccc(NC(=O)c2cc(-c3cccs3)on2)cc1 | 55.7* | 3.0 | 31.4 | .
O=C(NC(=S)N(CCO)Cc1ccccc1)c1ccc(S(=O)(=O)N2CCCC2)cc1 | 45.1* | 0.9 | . | -1.3
O=C(CSc1nnc2ccccn12)N1CCc2ccccc21 | 34.4* | 4.3 | 52.8* | 47.1
CCCNC(=O)Nc1ccc2c(c1)OC[C@H](C)N(CC1CCCC1)C[C@@H](C)[C@H](OC)CN(C)C2=O | . | . | 6.2 | .
C[C@@H]1CN([C@H](C)CO)C(=O)c2cc(C3=CCCC3)cnc2O[C@@H]1CN(C)C(=O)c1ccccn1 | . | . | 4.0 | .
O=C(N/N=C/C(Cl)=C\c1ccccc1)c1cccs1 | 39.5* | 3.4 | . | .
O=C(COc1cc(F)ccc1[N+](=O)[O-])Nc1ccc2c(c1)OCO2 | 22.4 | 4.8 | 57.3* | 64.5
COc1cccc(C(=O)N/N=C(\C)CC(=O)Nc2ccc(N(C)C)cc2)c1 | 6.1 | 1.6 | 22.9 | -3.2
CNC[C@H]1Oc2ccc(N)cc2C(=O)N([C@@H](C)CO)C[C@@H]1C | . | . | -8.3 | .
CC1CCN(S(=O)(=O)c2cccc(C(=O)NCc3cccs3)c2)CC1 | . | 0.0 | -8.5 | -13.4
Cc1oc2cc3c(C(=O)N4CCCCC4)c(C)oc3cc2c1C(=O)N1CCCCC1 | . | -1.3 | 148.9* | 42.6
CCCCSc1nnc(-c2ccccc2N)c(=O)[nH]1 | 29.6 | 4.6 | 96.7* | 24.4
COc1ccc(S(=O)(=O)Nc2ccc3c(c2)C(=O)N([C@@H](C)CO)C[C@@H](C)[C@@H](CN(C)Cc2ccc4c(c2)OCO4)OCCCC[C@H](C)O3)cc1 | . | . | 0.4 | .
C[C@H]1CN([C@@H](C)CO)C(=O)c2cc(C#Cc3cccnc3)cnc2O[C@@H]1CN(C)Cc1ccc(F)cc1 | . | . | 9.0 | .
SMILES | Wnt act | GAA850 FXN act | esBAF inh | MITF act
NC(=O)c1c(NC(=O)c2ccc(F)cc2Cl)sc2c1CCC2 | 9.7 | 5.3 | 49.3* | 59.8
CC(C)c1[nH]nc2c1C(C1C=CCCC1)C(C#N)=C(N)O2 (centres undefined) | 46.1* | 0.6 | . | -10.3
Fc1cccc(/C=N/Nc2nc3ccccc3[nH]2)c1 | 12.2 | . | . | .
O=C(c1cccs1)N1CCC(c2ccccc2)C1 (centres undefined) | 50.7* | 4.6 | . | 69.3
COCC(=O)N1C[C@@H](C)[C@H](OC)CN(C)C(=O)c2ccc(NC(=O)NC(C)C)cc2OC[C@H]1C | . | . | 3.5 | .
C[C@H]1CN([C@@H](C)CO)C(=O)Cc2cc(NS(C)(=O)=O)ccc2O[C@H]1CN(C)CC1CCCCC1 | . | . | -0.9 | .
COc1ccccc1NC(=O)N[C@H]1C=C[C@@H](CC(=O)N2CCC(Cc3ccccc3)CC2)O[C@@H]1CO | . | . | 13.0 | .
COc1ccc(NC(=O)c2coc3ccccc23)cc1OC | . | 6.5 | 83.0* | 111.5*
c1ccc(CNc2nc3ccccc3[nH]2)cc1 | 19.9 | 4.7 | 15.1 | 83.3*
Cn1c(-c2ccc(C(C)(C)C)cc2)n[nH]c1=S | . | 3.2 | 50.0* | 14.0
COc1cccc(-c2ccc3c(c2)[C@@H]2[C@@H](CCN2C(=O)Cc2ccncc2)[C@@H](CO)N3)c1 | . | . | 20.1 | .
O=C(COc1ccc2c(c1)OCO2)Nc1ccc(Cl)cn1 | 18.0 | 2.4 | 46.1* | 83.6*
NC(=O)c1cc(Cl)ccc1OCC(=O)Nc1ccc2c(c1)OCO2 | 67.8* | 4.7 | -48.4 | 57.3
CCC(=O)N1C[C@@H](O)COC[C@H]2O[C@@H](CC(=O)NC)CC[C@@H]21 | . | . | 0.9 | .
O=C(COc1ccccc1[N+](=O)[O-])Nc1ccc2c(c1)OCO2 | 15.9 | 7.5 | 57.9* | 60.6
CCOc1ccc2nc(NC(=O)c3cnccn3)sc2c1 | 7.7 | 1.6 | 49.2* | 55.6
N/C(=N\c1nc2ccccc2o1)NC(=O)c1ccccc1 | . | 1.2 | . | 53.8
COc1ccc(S(=O)(=O)N2CC[C@@H]3[C@@H](CO)Nc4ccc(-c5cccc(C#N)c5)cc4[C@@H]32)cc1 | . | . | -13.6 | .
Cc1ccccc1C(=O)Nc1ccc(Cl)cn1 | . | 0.9 | 25.1 | .
CC(C)c1nnc(NC(=O)COc2ccccc2[N+](=O)[O-])s1 | 21.1 | 3.9 | . | .
Cc1ccc(C)c(N=Nc2ccc(O)c3ncccc23)c1 | -9.0 | 0.4 | . | -61.7
Cc1nc2ccccc2n1CC(O)COc1ccccc1Cl (centres undefined) | 37.1* | 0.2 | 1.4 | -7.3
Cc1cc2ncn(C(=O)c3ccc4c(c3)OCO4)c2cc1C | -1.6 | -1.8 | 13.1 | 10.9
CCOc1ccc(Nc2oc(-c3ccc(Cl)cc3)nc2C#N)cc1 | ? | 3.1 | 66.8* | .
O=C(O)c1cccc(N/N=C/c2cc(Br)cc(Br)c2O)c1 | . | 5.7 | 76.9* | 20.6
SMILES | Wnt act | GAA850 FXN act | esBAF inh | MITF act
O=C(C[C@@H]1CC[C@H]2[C@@H](COC[C@@H](O)CN2C(=O)Nc2ccc(F)cc2)O1)NC1Cc2ccccc2C1 | . | . | 14.3 | .
Cc1ccc(NC(=O)Nc2ccc3c(c2)N(C)C(=O)CS3)nc1 | -3.3 | -0.7 | ? | ?
COC(=O)c1sccc1NC(=O)Nc1cccc(C(C)=O)c1 | -1.4 | 1.9 | 1.4 | 1.2
CC(C)NC(=O)NCC[C@@H]1CC[C@@H](NC(=O)CN(C)C)[C@@H](CO)O1 | . | . | -5.6 | .
CC1CCN(c2nc3ccc(C(=O)N4CCN(Cc5ccccc5)CC4)cc3s2)CC1 | 3.1 | 3.4 | 93.7* | 9.7
COc1cc(OC)cc(C(=O)Nc2ccc3c(c2)OCCO3)c1 | 14.4 | 2.4 | 41.8* | .
O=C(Nc1nc2ccccc2s1)C1CCN(C(=O)c2ccco2)CC1 | 0.9 | 1.6 | 21.1 | .
COc1ccc([C@@H]2[C@@H]3C(=O)N(C(C)(C)C)C(=O)[C@@H]3[C@]3(Cc4ccc(Cl)cc4)C(=O)N(c4cccc(C)c4)C(=O)N23)cc1 | 1.5 | 6.7 | -4.9 | 0.7
CCOC(=O)c1cnc(SCC(=O)c2ccc(C)cc2)nc1N | 0.5 | 0.7 | 0.5 | 0.5
Cc1nn(-c2ccccc2)c(C)c1Cc1ccc(O)cc1 | 8.5 | 4.2 | 88.2* | 66.0
